The whole screen tested about 69,000 compounds, of which about 950 (1.4%) showed an effect of 50% or more. This excerpt belongs to a sample that is enriched for strong results.
The compounds below were run on Mycobacterium tuberculosis (assay: Cornell M. t heat shock assay; further: in the data most compounds retested in dose-response had high values).
Format: functional, organism-based
Set-up: dose or concentration left out as unconfirmed
For Cc1nnc(N2CCCC3(CN(Cc4nccs4)CCO3)C2)o1.O=C(O)C(F)(F)F.O=C(O)C(F)(F)F (configuration not stated), the “Percent Effect” value was -34.51%.
With O=C(c1cc(-c2ccn(CC3CC3)n2)n2ccccc12)N1CCOCC1 the “Percent Effect” value was 104.4%.
With CCCN1CCN(Cc2cc(Cl)cc(Cl)c2)[C@H]2CS(=O)(=O)C[C@H]21 the “Percent Effect” value was 31.79%.
In the case of CCOCCNC1(c2ccc(Cl)cc2)CCOCC1, the “Percent Effect” value is reported as 12.33%.
In the case of O=C(O)C(F)(F)F.O=C(O)C(F)(F)F.O=C1[C@H]2CN(Cc3cccs3)C[C@H]2CN1CCN1CCCC1, the “Percent Effect” value is reported as -16.55%.
In the case of O=S(=O)(CCN1CCOC(Cn2cccn2)C1)C(F)(F)F (configuration not stated), the “Percent Effect” value is reported as 103.2%.
For c1ccc2nc(N3CCOC(Cn4cncn4)C3)cnc2c1 (configuration not stated), the “Percent Effect” value was -13.9%.
With O=C(Nc1cccc2c1CCCC2)C1CCCN1c1nccs1 (configuration not stated) the “Percent Effect” value was 50.83%.
Cc1ncc2c(n1)CCCC2NC(=O)c1ccncc1 (configuration not stated) was tested, and the “Percent Effect” value was -6.944%.
Cc1nc2c(C)cccc2cc1C(=O)N1CCC2(CC1)NCCNC2=O was tested, and the “Percent Effect” value was -15.56%.
For COCC(C)NCc1ccc2[nH]c(C)c(C)c2c1 (configuration not stated), the “Percent Effect” value was -11.87%.
With O=C(O)C(F)(F)F.O=C(O)C(F)(F)F.c1cc(COC[C@]23COC[C@H]2CN(CC2CCC2)C3)ccn1 the “Percent Effect” value was -30%.
In the case of COc1cc(C)sc1C(=O)NCCC(=O)N(C)c1ccccc1, the “Percent Effect” value is reported as 0.1249%.
For Cc1noc(C(C)Nc2ccc(N3CCOCC3)cc2C)n1 (configuration not stated), the “Percent Effect” value was 41.84%.
In the case of CCS(=O)(=O)Nc1cnn(Cc2cccc(Cl)c2)c1, the “Percent Effect” value is reported as 69.75%.
For Cc1cc(C)cc(N2CCN(C(=O)CCN3C[C@@H]4CC[C@H]3C4)CC2=O)c1, the “Percent Effect” value was -4.633%.
With CC(C)CN1C(=O)C2(CCN(Cc3ccc(F)cc3)C2)c2ccccc21 (configuration not stated) the “Percent Effect” value was 17.34%.
Cn1ncc2c(=O)[nH]c(CN3CCCC3c3cccs3)nc21 (configuration not stated) was tested, and the “Percent Effect” value was 80.29%.
With CC(C(N)=O)n1nc(-c2cccs2)cc(N)c1=O (configuration not stated) the “Percent Effect” value was 10.66%.
For COCCn1cc(C(=O)N2CCCC2c2cccc(F)c2)ccc1=O (configuration not stated), the “Percent Effect” value was -4.621%.
With COCCN1CCC2(CC1)CC(NC(=O)CN(C)C)c1ccccc1O2.O=C(O)C(F)(F)F.O=C(O)C(F)(F)F (configuration not stated) the “Percent Effect” value was -9.867%.
CCC(=O)N1CCc2[nH]cnc2C12CCN(C(=O)c1snnc1C)CC2 was tested, and the “Percent Effect” value was -5.563%.
In the case of Cc1nc(CN2CCC3(CCCO3)CC2)c2ccccn12, the “Percent Effect” value is reported as 77.67%.
COc1ccc(C2=CNC(C(F)(F)F)=CC2N)cc1 (configuration not stated) was tested, and the “Percent Effect” value was 1.706%.
CC(C)(C)c1n[nH]cc1CNCC1CCN(C2CC2)C1.Cl (configuration not stated) was tested, and the “Percent Effect” value was 85.37%.
With Cc1nn(CC(=O)Nc2ccc(F)cc2)c(N)c1C#N the “Percent Effect” value was 51.75%.
CC(=O)c1ccc(NC(=O)NCc2cccc(N(C)C)n2)cc1C was tested, and the “Percent Effect” value was 63.04%.
In the case of COCCN1CCN(CCCS(C)(=O)=O)CC1C (configuration not stated), the “Percent Effect” value is reported as -16.37%.
CCC[C@@H]1CN(C(=O)c2cc3ccccc3s2)C[C@H]1NS(C)(=O)=O was tested, and the “Percent Effect” value was 11.11%.
For Cc1cc(N2CCN(Cc3cn(C)nc3C)CC2)cc(C2CCNC2)n1.Cl (configuration not stated), the “Percent Effect” value was -5.922%.
Cc1ccc2nc(CN(C)Cc3[nH]nc4c3CCC4)[nH]c2c1C was tested, and the “Percent Effect” value was 98.38%.
In the case of CC(C)c1nnc2n1CCN(Cc1csc(-c3cnn(C)c3)n1)C2, the “Percent Effect” value is reported as 2.86%.
With CC1CCN(C(=O)[C@@H]2C[C@@H]3CCN(Cc4nccs4)C[C@H]3O2)CC1.O=C(O)C(F)(F)F the “Percent Effect” value was 11.99%.
With CC(C)(CNC(=O)C(C)(C)c1ccccc1F)C(N)=O the “Percent Effect” value was -4.561%.
For Cc1c(NC(=O)c2ccc(Br)cc2)c(C(=O)N(C)C)nn1C, the “Percent Effect” value was 5.328%.
With Cc1cc(N(C)Cc2ccsc2)n2nc(C)c(C)c2n1 the “Percent Effect” value was 86.91%.
In the case of CC1CN(CC(=O)N2CCCC2)CCN1c1ccc2nncn2n1 (configuration not stated), the “Percent Effect” value is reported as 15.46%.
For Cc1cc(NCc2cccnc2)n2nc(C)cc2n1, the “Percent Effect” value was 1.456%.
O=C(NCc1ccco1)Nc1cccc(S(=O)(=O)C(F)F)c1 was tested, and the “Percent Effect” value was 31.42%.
In the case of COCC1CN(S(=O)(=O)N(C)C)Cc2ncn(CC3CC3)c21.O=C(O)C(F)(F)F (configuration not stated), the “Percent Effect” value is reported as -32.61%.
For COCCN1C[C@@H]2CN(Cc3ccc(C)s3)CCC[C@]2(C(=O)O)C1.O=C(O)C(F)(F)F.O=C(O)C(F)(F)F, the “Percent Effect” value was -29.4%.
With Cc1ccsc1-c1cccc(-c2ccn(CC3CCNC3)n2)c1 (configuration not stated) the “Percent Effect” value was 84.67%.
In the case of CN(C)C(=O)Cn1c(C2CC2)c(CN2CCC(O)CC2)c2cccnc21.Cl, the “Percent Effect” value is reported as -13.49%.
CCC(C)S(=O)(=O)N1CCc2nc(C3CCNCC3)ncc2C1.Cl (configuration not stated) was tested, and the “Percent Effect” value was -3.075%.
For C=C(C)CN1CCN(Cc2cnc(-c3ccccc3C)nc2)CC1.O=C(O)CC(O)(CC(=O)O)C(=O)O, the “Percent Effect” value was 1.349%.
In the case of O=C(O)C(F)(F)F.O=C(O)C(F)(F)F.O=C(O)C(F)(F)F.c1cnc(NC[C@H]2OC[C@@H]3CCN(Cc4nccs4)C[C@@H]32)nc1, the “Percent Effect” value is reported as -22.37%.
With Cc1cnc(NS(=O)(=O)c2cccc(C#N)c2)s1 the “Percent Effect” value was -32.7%.
With CN1C(=O)[C@H](OC(N)=O)[C@@H](C(=O)Nc2ccccc2)C12CCNCC2 the “Percent Effect” value was 31.45%.
For CSc1ncccc1C(=O)Nc1ccc(Cn2ccccc2=O)cc1, the “Percent Effect” value was 5.912%.
In the case of CN(C)S(=O)(=O)N1CCO[C@H]2[C@H](Oc3cccnc3)CC[C@@H]21.O=C(O)C(F)(F)F, the “Percent Effect” value is reported as -23.12%.
In the case of COc1ccc(CN2CCc3nc(C4CCCCN4C)ncc3C2)cc1 (configuration not stated), the “Percent Effect” value is reported as 25.26%.
With O=C(CN1C[C@H]2CC[C@@H]1CN(Cc1ccccn1)C2)Nc1ccccc1 the “Percent Effect” value was 12.62%.
For C/N=C1/c2cc3cc(OC)ccc3n2CCN1Cc1ccccc1.Cl, the “Percent Effect” value was -17.35%.
For O=C(N[C@@H]1CN(Cc2ccoc2)C[C@@H]2CCCO[C@@H]21)C1CCC1, the “Percent Effect” value was 51.5%.
In the case of Cc1cccc(CN2CCC3(CC2)CN(c2cccnc2)C(=O)CO3)n1.O=C(O)C(F)(F)F.O=C(O)C(F)(F)F, the “Percent Effect” value is reported as -14.12%.
Cc1cnn(CCNCc2csc(-c3ccc(C)o3)n2)c1 was tested, and the “Percent Effect” value was 64.15%.
For NC(=O)c1ccc(S(=O)(=O)NCCc2ccccn2)cc1, the “Percent Effect” value was 2.755%.
For Cc1ccccc1C(C)NC(=O)Cc1c(C)nc2cc(=O)[nH]n2c1C (configuration not stated), the “Percent Effect” value was 33.63%.
In the case of Cc1nc(C)n(CC2CCCN2Cc2cn3ccsc3n2)n1 (configuration not stated), the “Percent Effect” value is reported as 52.44%.
With CC(C)CCN1C[C@H]2C[C@H](C(=O)NCC(C)C)[C@@H](C1)O2.O=C(O)C(F)(F)F the “Percent Effect” value was 22.63%.
In the case of CCOc1ccc(Br)cc1-c1cc(N)[nH]n1.Cl, the “Percent Effect” value is reported as 3.82%.
In the case of Cc1noc(C)c1CN1CCCCC1c1nc(-c2ccccc2)no1 (configuration not stated), the “Percent Effect” value is reported as -13.3%.
In the case of O=C(CCc1n[nH]c2c1CCCC2)N1C[C@@H]2CC[C@H](C1)N(CC1CC1)C2, the “Percent Effect” value is reported as 90.59%.
Cc1ccc(OCCN(C)C(C)c2cccc(S(N)(=O)=O)c2)cc1 (configuration not stated) was tested, and the “Percent Effect” value was -22.37%.
For O=c1[nH]c(CCN2CCCC2Cn2cncn2)nc2ccccc12 (configuration not stated), the “Percent Effect” value was 48.51%.
In the case of CSc1ccc(C(=O)N2CC(=O)N(CC(C)(C)C)CC(O)C2)cc1 (configuration not stated), the “Percent Effect” value is reported as 67.49%.
For CN(C)CCN1C(=O)C2(CCN(CC3CC3)CC2)c2ccccc21.O=C(O)C(F)(F)F.O=C(O)C(F)(F)F, the “Percent Effect” value was 2.693%.
For Cc1nccc(CN2CC[C@H](Oc3cccc(F)c3)[C@@](C)(O)C2)n1, the “Percent Effect” value was -10.08%.
In the case of CCc1cnc(N)nc1NC(C)c1cnn(C)c1 (configuration not stated), the “Percent Effect” value is reported as -5.78%.
With COc1cccc(COCC(O)CN(C)c2ccc(C)cc2C)c1 (configuration not stated) the “Percent Effect” value was -34.76%.
In the case of Cc1noc(NC(=O)c2ccc(Br)o2)n1, the “Percent Effect” value is reported as -6.271%.
For CC(c1ccc(F)cc1)N1CCN(Cc2nccn2C)CC1 (configuration not stated), the “Percent Effect” value was -10.33%.
